Screens deposited in PubChem by National Center for Advancing Translational Sciences (NCATS).
ATXN2 expr inh – reduces ATXN2 reporter expression in HEK-293 cells; Potency, µM (titrated, usually from 57 µM), actives largely listed as inhibitors; actives 0.72% (n = 360,000); AID 1745845; HEK-293 ATXN2-luciferase reporter, luminescence, 24 h; also: nearly all actives have a fitted effect of over 55% in size
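ATXN2-luciferase reporter cells (luciferase flanked by upstream and downstream ATXN2 gene portions) were treated 24 h at 37 °C with compounds at up to 57 uM. SteadyGlo luminescence gave expression; GF-AFC fluorescence gave viability.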
HepG2 viability – counter-screen for TGF-b inhibitors: cytotoxicity in HepG2 cells; AID 588856; actives 0.76% (n = 410,000); Potency, µM (series often up to 46.1 µM), actives largely listed as cytotoxic; HepG2 CAGA-GFP viability, ATP luminescence, 18 h
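HepG2 CAGA-GFP cells (1000/well, DMEM with 1% FBS) received compound, then TGF-beta at 500 pg/mL final, and were incubated 18 hours at 37 degrees C. Viability was read by CellTiter-Glo luminescence. Media-only wells were set as complete cell-killing and DMSO as no toxicity.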
D3 antag – blocks the human D3 dopamine receptor. P35462. D3R cells, DiscoveRx beta-arrestin luminescence, antagonist mode; active compounds read low. max response, negative = inhibition, %. actives 2.5% (n = 360,000). AID 652054; in the data active = max response below about -50%; inconclusive = no clear call, values can overlap the other calls
Target sequence (P35462 whole entry, looked up): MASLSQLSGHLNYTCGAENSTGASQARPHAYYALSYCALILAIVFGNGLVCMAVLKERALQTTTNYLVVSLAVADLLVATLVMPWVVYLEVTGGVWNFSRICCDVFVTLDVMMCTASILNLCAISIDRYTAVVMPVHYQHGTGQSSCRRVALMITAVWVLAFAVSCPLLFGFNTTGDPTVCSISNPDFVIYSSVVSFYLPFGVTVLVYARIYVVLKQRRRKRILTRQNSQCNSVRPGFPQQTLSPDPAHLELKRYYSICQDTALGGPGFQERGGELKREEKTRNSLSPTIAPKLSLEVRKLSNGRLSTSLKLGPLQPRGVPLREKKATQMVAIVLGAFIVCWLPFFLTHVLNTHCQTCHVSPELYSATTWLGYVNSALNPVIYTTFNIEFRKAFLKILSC
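Cells plated overnight at 1500 cells/well, then exposed to library compounds with dopamine controls for 90 minutes at 37 degrees C. DiscoveRx reagent added for 30–60 minutes at room temperature; luminescence read, quantitative HTS format.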
S2 tox – reduces viability in counter-screen for ATXN expression inhibitors; S2 cells (HEK-293 line with an ATXN2-luciferase reporter) viability, CellTiter-Fluor protease fluorescence, 24 h; Potency, µM (highest dose often 56.7 µM), usual class: cytotoxic; actives 0.49% (n = 400,000); also: nearly all actives have a fitted effect of over 40% in size
TGFb inhibitor – inhibitors of TGF-b signaling; HepG2 CAGA-GFP TGF-b/SMAD3 reporter, GFP fluorescence, 18 h; TGF-beta stimulated, 500 pg/mL final; Potency, µM (titrated, usually from 46.1 µM), actives largely listed as inhibitors; actives 1.2% (n = 410,000); AID 588855; also: nearly all actives have a fitted effect of over 65% in size
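Inhibition was scored as loss of TGF-beta-induced (500 pg/mL final, 18 hours, 37 degrees C) GFP in HEPG2 cells carrying a CAGA-GFP reporter, in DMEM with 1% FBS. Well GFP was summed per cell; Activity was normalised to unstimulated and stimulated DMSO wells, then concentration-response fitting.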
D3 ag – agonists of human D3 dopamine receptor | D3R DiscoveRx beta-arrestin cells, luminescence, 90 min | P35462 | actives 0.58% (n = 410,000) | max activation, %; in the data active = max activation above about 30%
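Agonist-mode cell screen: cells plated at 1500/well and incubated overnight at 37 °C, then exposed to library compounds for 90 min at 37 °C. Detection reagent was added for 30–60 min at room temperature, and luminescence was read.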
Each line names hits and unclear results; the compound was inactive in the other large screens. The list is not random: actives were taken first. Their share in the collection is about 4.8%. Unless noted, calls follow the shape of the dose curve; as a rule, active = well fitted curve in the direction sought with a large enough effect; inconclusive = small, poorly fitted or top-dose-only effect, or another doubt; inactive = no such curve, though single readings can be large; an effect the other way counts as inactive or inconclusive.

O=C(O)c1cc(C(=O)O)cc(-c2ccc(/C=c3/sc4nc5ccccc5n4c3=O)o2)c1	none
O=C(CCN1C(=O)c2ccccc2C1=O)N1CCCCCC1	D3 antag -51, S2 tox inconclusive
CNC(=S)N/N=C/c1cn(Cc2ccc(F)cc2)c2ccccc12	S2 tox inconclusive, TGFb inhibitor inconclusive
COc1ccc(CNC(=O)CN(Cc2ccccc2)S(=O)(=O)c2ccc(Cl)cc2)cc1	TGFb inhibitor inconclusive
COc1ccc(Oc2cc(C)c3ccccc3n2)cc1	D3 ag 30
COc1cccc(OCc2ccc(Cn3nc(NC(=O)NCCc4ccc(OC)c(OC)c4)c4ccccc43)cc2)c1	D3 antag -108.2
CCc1ccc(-c2nn(CC(=O)NCc3ccccc3)c3c2cnc2ccc(C)cc23)cc1	none (no result: D3 antag)
COc1ccc(-n2c(=O)c3c(c4cc(OC)ccc4n3C)n(Cc3cc(C)ccc3C)c2=O)cc1	none (no result: D3 antag)
COc1c(C)c2c(c(O)c1CC=C(C)CCC(=O)O)C(=O)OC2	none (no result: HepG2 viability, D3 antag, S2 tox, TGFb inhibitor, D3 ag)
COC(=O)Cc1ccc(OC2(C)CCN(Cc3ccccc3)C2)cc1 (stereo not given)	D3 antag -89
COc1ccc(OC)c(CN2CCN(Cc3ccc(OC)c(OC)c3OC)CC2)c1	D3 antag inconclusive (no result: ATXN2 expr inh)
COc1ccccc1N(C(C)=O)C1=C(Cl)C(=O)c2ccccc2C1=O	HepG2 viability 11µM, D3 antag -137 (no result: ATXN2 expr inh, S2 tox)
CCOC(=O)[C@H](CCc1ccccc1)N[C@@H](C)C(=O)N1C(=O)N(C)C[C@H]1C(=O)O	none (no result: HepG2 viability, D3 antag, TGFb inhibitor)
C[C@@H]1CN([C@H](C)CO)C(=O)CCCn2cc(nn2)CO[C@H]1CN(C)C(=O)Nc1ccc(C(C)(C)C)cc1	D3 antag -100
N#Cc1nc(-c2ccc(OCc3ccccc3Cl)cc2)oc1N1CCCCCC1	none (no result: ATXN2 expr inh, D3 antag, S2 tox, D3 ag)
COc1cc(-c2nnc(SCCOc3ccc(Cl)cc3C)o2)cc(OC)c1OC	HepG2 viability 11µM (no result: D3 antag)
Cc1ccc(C)c(S(=O)(=O)c2nnn3c2nc(NCc2ccc4c(c2)OCO4)c2sccc23)c1	none (no result: ATXN2 expr inh, D3 antag, S2 tox)
CCC(C)(C)c1ccc(OCCCC[n+]2cccc(C)c2C)c(C(C)(C)CC)c1	TGFb inhibitor 10µM (no result: ATXN2 expr inh, S2 tox)
COc1cc2c(-c3ccc(O)cc3)nc3c(c(C)nn3-c3ccccc3)c2cc1OC	S2 tox inconclusive, D3 ag 80
Cc1cc(C)cc(NC(c2cccc(Cl)c2)c2nnc(-c3ccccc3)o2)c1 (stereo not given)	TGFb inhibitor inconclusive (no result: D3 antag)
CC(CNCCCn1ccc(NC(=O)OCc2ccccc2)nc1=O)c1ccccc1 (stereo not given)	D3 antag -51
CCCCn1cc(S(=O)(=O)c2ccccc2)c(=O)c2cc(F)c(N3CCN(CCC)CC3)cc21	none (no result: ATXN2 expr inh, D3 antag, S2 tox)
N#Cc1sc2nc(N3CCCCC3)c3c(c2c1N)CCCC3	TGFb inhibitor 11.2µM
Clc1cccc(NCc2nnc(SCc3ccc(Cl)cc3Cl)o2)c1	D3 antag -63, TGFb inhibitor inconclusive
Cc1ccc2c(c1)-c1onc(C(=O)N(C)c3cccc(C(F)(F)F)c3)c1CO2	none (no result: D3 antag)
CN1OC[C@@H]2CN[C@H](c3ccc(-c4cc5ccccc5o4)cc3)C[C@@H]21	ATXN2 expr inh 0.2µM
O=C(NCC(c1ccco1)N1CCc2ccccc2C1)c1ccccc1 (stereo not given)	D3 antag -53
COc1ccc(-c2nc(-c3cccc(C(F)(F)F)c3)no2)cc1OC	none
COc1cccc(OC)c1OCCCOc1c(OC)cccc1OC	none
Cc1ccc(-c2csc(C(O)c3cccc(Cl)c3)n2)cc1C (stereo not given)	TGFb inhibitor 13µM
CC(=O)c1ccc(NC(=O)c2ccc([N+](=O)[O-])o2)cc1	HepG2 viability 16µM, S2 tox inconclusive, TGFb inhibitor 13µM (no result: ATXN2 expr inh)
CCCCn1c(Nc2ccccc2)nc2ccccc21	none
CN(Cc1ccccc1)c1ccc2cc(S(=O)(=O)N3CCCCC3)ccc2n1	none (no result: D3 antag)
Cc1ccc(S(=O)(=O)NCc2c(-c3ccccc3)noc2C)cc1	none (no result: S2 tox)
O=C(Nc1ccc(Cl)cc1)Nc1nnc(-c2ccncc2)s1	ATXN2 expr inh inconclusive, S2 tox inconclusive, TGFb inhibitor inconclusive, D3 ag 49
CC(=O)c1ccc([N+](C)(C)C)cc1	none (no result: ATXN2 expr inh, D3 antag, S2 tox, D3 ag)
Oc1ccc(C[C@@H](CN2CCC[C@@H]2CN2C(=S)NC[C@@H]2Cc2ccccc2)N2C[C@H](Cc3ccccc3)N(CCc3ccccc3)C2=S)cc1	S2 tox inconclusive
COCCCNC(=O)Cn1ccc(N)nc1=O	TGFb inhibitor inconclusive, D3 ag 38
CCN1CCN(Cc2ccc(NC(=O)c3cc(NC(=O)c4nccnc4N)cc(OC)c3)cc2C(F)(F)F)CC1	ATXN2 expr inh inconclusive, S2 tox inconclusive, TGFb inhibitor inconclusive
NC(Cc1ccc(F)cc1)c1csc(Nc2cc(NCc3ccco3)ncn2)n1 (stereo not given)	ATXN2 expr inh 17.8µM, S2 tox inconclusive, TGFb inhibitor inconclusive
O=C(Nc1ccc(F)cc1F)c1cccc(C(=O)Nc2ccc(F)cc2F)n1	ATXN2 expr inh 2.51µM, S2 tox 4.47µM
O=c1cc(CSc2ccc(Cl)cc2)nc(-c2ccccn2)[nH]1	D3 antag -53, TGFb inhibitor inconclusive (no result: ATXN2 expr inh, S2 tox)
CCCCCC(=O)N/N=C/c1ccc([N+](=O)[O-])o1	HepG2 viability 10µM, TGFb inhibitor inconclusive
CN(C)CCNC(=O)c1cc2c(s1)-c1ccccc1OC2	D3 antag -81.4
N/C(=N\OC(=O)CC1CCCCC1)c1cccnc1	D3 antag -151.4
COc1cccc(C2=NN(S(C)(=O)=O)C(c3cn(-c4ccccc4)nc3-c3cccs3)C2)c1 (stereo not given)	none (no result: D3 antag)
COc1ccccc1CN1CCc2c([nH]c3ccccc23)C1	D3 antag -90 (no result: ATXN2 expr inh, S2 tox)
O=Cc1ccc(N2CCOCC2)cc1	none (no result: ATXN2 expr inh, D3 antag, S2 tox, D3 ag)
CCCc1cc(=O)[nH]c2nnc(SCC)n12	none (no result: ATXN2 expr inh, D3 antag, S2 tox)
COc1ccc(-c2cc(C3CCN(Cc4ccc([N+](=O)[O-])cc4)CC3)[nH]n2)cc1	none
COc1ccc(OC)c(CNC(=O)CCCn2nc(C)c3c(C)n(-c4ccc(C)cc4)nc3c2=O)c1	TGFb inhibitor inconclusive (no result: ATXN2 expr inh, D3 antag, S2 tox)
O=c1c2ccc([N+](=O)[O-])cc2ncn1CCOc1cccc(Br)c1	D3 ag 32.4
NC(=O)c1cc([N+](=O)[O-])ccc1NCc1ccc(F)cc1	S2 tox inconclusive
Nc1ccc2c(c1)C(=O)C(=O)c1ccccc1-2	ATXN2 expr inh 4.47µM, HepG2 viability 3.98µM, S2 tox 6.31µM, TGFb inhibitor inconclusive
Cn1ncc(C(=O)N2CCN(c3ccc(F)cc3)CC2)c1C1CCN(C(=O)OC(C)(C)C)CC1	none (no result: ATXN2 expr inh, D3 antag, S2 tox)
